From PubChem BioAssay (EPA / NIEHS)
Calls of active or inactive are those of the source. Rule for the calls: active = hit-call score of the fitted dose curve at least 0.9, where 1 is the maximum; inactive = score below 0.9.

Experiments:
Settings in all cases: mRNA level, 48 h; actives raise or lower the signal
[1] = read-out: Glutamate-cysteine ligase catalytic (GCLC), GCLC (gene 2729); assay: LTEA_HepaRG_GCLC: Life Technologies and Expression Analysis (LTEA) Assay for Glutamate-cysteine ligase catalytic (GCLC) using HepaRG (AID 2283498)
Outline: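 Differentiated human HepaRG cells, plated 48 h then switched to serum-free induction medium, were exposed in duplicate for 48 h to 8 half-log concentrations topping at 100 uM in 0.5% DMSO. GCLC mRNA was quantified by qRT-PCR against ACTB, GAPDH and POLR2A.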

[2] = read-out: growth arrest and DNA damage 45 (GADD45G), GADD45G (gene 10912); assay: LTEA_HepaRG_GADD45G: Life Technologies and Expression Analysis (LTEA) Assay for growth arrest and DNA damage 45 (GADD45G) using HepaRG (AID 2283499)
Outline: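 Human hepatic HepaRG line treated 48 h with chemicals (eight concentrations, half-log steps from 100 uM); transcript induction or repression of GADD45G scored by qRT-PCR versus DMSO vehicle.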

[3] = read-out: Glutamate-cysteine ligase regulatory (GCLM), GCLM (gene 2730); assay: LTEA_HepaRG_GCLM: Life Technologies and Expression Analysis (LTEA) Assay for Glutamate-cysteine ligase regulatory (GCLM) using HepaRG (AID 2283500)
Outline: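 Human liver HepaRG cultures receive test chemicals for 48 hours at up to 100 uM in 0.5% DMSO. GCLM expression is measured by qRT-PCR and analysed for increases or decreases against vehicle.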

[4] = read-out: 3-Hydroxy-3-Methylglutaryl-CoA Synthase 2 (HMGCS2), HMGCS2 (gene 3158); assay: LTEA_HepaRG_HMGCS2: Life Technologies and Expression Analysis (LTEA) Assay for 3-Hydroxy-3-Methylglutaryl-CoA Synthase 2 (HMGCS2) using HepaRG (AID 2283504)
Outline: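 Expression of HMGCS2 in human HepaRG liver cells is measured by qRT-PCR 48 h after dosing (highest 100 uM, half-log series, 0.5% DMSO). Values come from bidirectional concentration-response fitting with DMSO as baseline.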

HGF (gene 3082) = assay: LTEA_HepaRG_HGF: Life Technologies and Expression Analysis (LTEA) Assay for Hepatocyte Growth Facto (HGF) using HepaRG (AID 2283505)
Outline: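 Gain or loss of HGF mRNA in human HepaRG liver cells after 48 h chemical exposure; eight concentrations up to 100 uM with 0.5% DMSO vehicle, quantified by TaqMan qRT-PCR.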

[5] = read-out: Insulin Like Growth Factor 1 (IGF1), IGF1 (gene 3479); assay: LTEA_HepaRG_IGF1: Life Technologies and Expression Analysis (LTEA) Assay for Insulin Like Growth Factor 1 (IGF1) using HepaRG (AID 2283506)
Outline: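 Using human HepaRG liver cells, IGF1 transcript induction or suppression is measured 48 h after dosing across eight concentrations capped at 100 uM. Values derive from bidirectional concentration-response fitting with DMSO as baseline.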

[6] = read-out: Intercellular Adhesion Molecule 1 (ICAM1), ICAM1 (gene 3383); assay: LTEA_HepaRG_ICAM1: Life Technologies and Expression Analysis (LTEA) Assay for Intercellular Adhesion Molecule 1 (ICAM1) using HepaRG (AID 2283507)
Outline: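 Gain or loss of transcript in HepaRG hepatic cells is quantified by qRT-PCR after 48 h chemical exposure (up to 100 uM, half-log steps), with DMSO as baseline.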

[7] = read-out: Insulin-like growth factor-binding protein 1 (IGFBP1), IGFBP1 (gene 3484); assay: LTEA_HepaRG_IGFBP1: Life Technologies and Expression Analysis (LTEA) Assay for Insulin-like growth factor-binding protein 1 (IGFBP1) using HepaRG (AID 2283508)
Outline: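 mRNA induction or loss was quantified by qRT-PCR after 48 h chemical exposure of human HepaRG cells, with 0.5% DMSO as vehicle and baseline. Concentration-response over eight points up to 100 uM.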

[8] = read-out: Interleukin 6 Receptor (IL6R), IL6R (gene 3570); assay: LTEA_HepaRG_IL6R: Life Technologies and Expression Analysis (LTEA) Assay for Interleukin 6 Receptor (IL6R) using HepaRG (AID 2283510);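 for AC50: TaqMan qRT-PCR signal normalized to ACTB GAPDH and POLR2A housekeeping genes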
Outline: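 Concentration-response in human liver HepaRG cells: eight concentrations from 100 uM downward by half-logs, 48 h exposure, 0.5% DMSO vehicle. IL6R mRNA change measured by qRT-PCR and fitted in both directions relative to vehicle.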

[9] = read-out: Potassium channel subfamily K member 1 (KCNK1), KCNK1 (gene 3775); assay: LTEA_HepaRG_KCNK1: Life Technologies and Expression Analysis (LTEA) Assay for Potassium channel subfamily K member 1 (KCNK1) using HepaRG (AID 2283511)
Outline: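 Differentiated human HepaRG cells in serum-free induction medium were exposed in duplicate for 48 h to 8 half-log concentrations up to 100 uM in 0.5% DMSO. KCNK1 mRNA was measured by TaqMan qRT-PCR, normalized to ACTB, GAPDH and POLR2A, and fitted bidirectionally versus DMSO.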

[10] = read-out: Keratin 19 (KRT19), KRT19 (gene 3880); assay: LTEA_HepaRG_KRT19: Life Technologies and Expression Analysis (LTEA) Assay for Keratin 19 (KRT19) using HepaRG (AID 2283512)
Outline: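 Gene-expression endpoint in the human liver line HepaRG after 48 h exposure to up to 100 uM test chemical with 0.5% DMSO vehicle; KRT19 mRNA by qRT-PCR, analyzed bidirectionally versus DMSO.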

[11] = read-out: JUN Transcription Factor, JUN (gene 3725); assay: LTEA_HepaRG_JUN: Life Technologies and Expression Analysis (LTEA) Assay for JUN Transcription Factor using HepaRG (AID 2283513)
Outline: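 Human HepaRG liver cells receive test chemicals in 0.5% DMSO for 48 h across an eight-point range topping at 100 uM. Expression changes in JUN are scored in both directions against the DMSO vehicle.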

[12] = read-out: Lipase C (LIPC), LIPC (gene 3990); assay: LTEA_HepaRG_LIPC: Life Technologies and Expression Analysis (LTEA) Assay for Lipase C (LIPC) using HepaRG (AID 2283514)
Outline: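 Differentiated human HepaRG cells in serum-free induction medium were exposed in duplicate for 48 h to eight concentrations (top 100 uM, half-log steps, 0.5% DMSO). LIPC mRNA was quantified by TaqMan qRT-PCR, normalized to ACTB, GAPDH and POLR2A, with bidirectional fitting versus DMSO.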

[13] = read-out: MicroRNA 122 (MIR122), gene 406906; assay: LTEA_HepaRG_MIR122: Life Technologies and Expression Analysis (LTEA) Assay for MicroRNA 122 (MIR122) using HepaRG (AID 2283516); note: the transcript read is the microRNA miR-122
Outline: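 HepaRG, 48 h exposure, 8-pt half-log from 100 uM, 0.5% DMSO; TaqMan qRT-PCR; bidirectional fit vs DMSO.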

[14] = read-out: matrix metalloproteinase-10 (MMP10), MMP10 (gene 4319); assay: LTEA_HepaRG_MMP10: Life Technologies and Expression Analysis (LTEA) Assay for matrix metalloproteinase-10 (MMP10) using HepaRG (AID 2283517)
Outline: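 HepaRG, collagen I, ~100,000 cells/well; serum-free induction medium; 48 h exposure, duplicate, 8-pt half-log to 100 uM, 0.5% DMSO. Readout: TaqMan qRT-PCR, normalized to ACTB/GAPDH/POLR2A; bidirectional fit vs DMSO.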

[15] = read-out: Heat shock 70 kDa protein 1 (HSPA1A), gene 3303; assay: LTEA_HepaRG_HSPA1A: Life Technologies and Expression Analysis (LTEA) Assay for Heat shock 70 kDa protein 1 (HSPA1A) using HepaRG (AID 2283502)
Outline: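 HSPA1A induction in human HepaRG liver cells is measured after 48 h of chemical treatment (100 uM maximum, 0.5% DMSO vehicle). Expression comes from qRT-PCR normalized to endogenous controls.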

[16] = read-out: Hypoxia-inducible factor 1-alpha (Homo sapiens) (UniProt Q16665); assay: LTEA_HepaRG_HIF1A: Life Technologies and Expression Analysis (LTEA) Assay for Hypoxia-inducible factor 1 (HIF1A) Trancription factor using HepaRG (AID 2283503)
Outline: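 HepaRG, 48 h exposure, 8-pt half-log series from 100 uM, 0.5% DMSO vehicle, duplicates. Readout: HIF1A transcript by qRT-PCR (Fluidigm array), housekeeping-normalised. Bidirectional curve fit vs DMSO baseline.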

[17] = read-out: Interleukin 6 (IL6), IL6 (gene 3569); assay: LTEA_HepaRG_IL6: Life Technologies and Expression Analysis (LTEA) Assay for Interleukin 6 (IL6) using HepaRG (AID 2283509)
Outline: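 Differentiated human HepaRG cells, plated 48 h then switched to serum-free induction medium, were exposed in duplicate for 48 h to eight half-log concentrations up to 100 uM in 0.5% DMSO. IL6 mRNA measured by qRT-PCR, normalized to ACTB/GAPDH/POLR2A.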

[18] = read-out: Lipoprotein lipase (LPL), LPL (gene 4023); assay: LTEA_HepaRG_LPL: Life Technologies and Expression Analysis (LTEA) Assay for Lipoprotein lipase (LPL) using HepaRG (AID 2283515)
Outline: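 Differentiated human HepaRG cells in serum-free induction medium were exposed in duplicate for 48 h to eight half-log concentrations (top 100 uM) in 0.5% DMSO. LPL mRNA was quantified by TaqMan qRT-PCR, normalized to ACTB, GAPDH and POLR2A.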

Measured: AC50

Sequence of Hypoxia-inducible factor 1-alpha (Homo sapiens) (Q16665 whole entry, looked up): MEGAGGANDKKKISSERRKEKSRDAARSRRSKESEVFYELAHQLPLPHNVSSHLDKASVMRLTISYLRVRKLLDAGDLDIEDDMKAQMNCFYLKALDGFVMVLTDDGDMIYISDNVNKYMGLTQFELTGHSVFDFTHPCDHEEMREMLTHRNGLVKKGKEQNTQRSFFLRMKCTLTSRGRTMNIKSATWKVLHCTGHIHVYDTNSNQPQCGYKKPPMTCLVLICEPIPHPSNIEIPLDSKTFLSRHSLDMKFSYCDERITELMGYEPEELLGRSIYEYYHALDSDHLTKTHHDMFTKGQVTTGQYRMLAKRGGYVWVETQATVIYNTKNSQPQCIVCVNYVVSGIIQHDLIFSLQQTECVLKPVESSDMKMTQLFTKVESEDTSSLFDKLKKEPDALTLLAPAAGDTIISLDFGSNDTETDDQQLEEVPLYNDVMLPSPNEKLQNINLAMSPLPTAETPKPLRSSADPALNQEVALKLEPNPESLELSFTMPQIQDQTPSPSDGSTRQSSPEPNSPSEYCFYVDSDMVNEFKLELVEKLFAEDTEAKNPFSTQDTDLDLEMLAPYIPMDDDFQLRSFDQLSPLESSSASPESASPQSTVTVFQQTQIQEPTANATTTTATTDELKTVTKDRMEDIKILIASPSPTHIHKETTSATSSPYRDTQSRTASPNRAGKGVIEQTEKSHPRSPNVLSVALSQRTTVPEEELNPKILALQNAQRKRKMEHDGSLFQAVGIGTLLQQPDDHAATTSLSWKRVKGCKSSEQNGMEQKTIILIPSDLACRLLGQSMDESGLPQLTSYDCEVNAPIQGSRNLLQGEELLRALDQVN

NC(=O)N1c2ccccc2C=Cc2ccccc21
not listed: [15] | [16] | [17] | [18]
inactive: all other assays above

O=C(O)c1ccc2c(c1)nc(C(=O)NC1CCN(C3CC3)CC1)n2Cc1cc(-c2ccc(Cl)s2)on1
not listed: [16] | [17] | [18]
inactive: all other assays above

OC[C@H]1O[C@@H]2O[C@H]3[C@H](O)[C@@H](O)[C@@H](O[C@H]4[C@H](O)[C@@H](O)[C@@H](O[C@H]5[C@H](O)[C@@H](O)[C@@H](O[C@H]6[C@H](O)[C@@H](O)[C@@H](O[C@H]7[C@H](O)[C@@H](O)[C@@H](O[C@H]1[C@H](O)[C@H]2O)O[C@@H]7CO)O[C@@H]6CO)O[C@@H]5CO)O[C@@H]4CO)O[C@@H]3CO
not listed: [15] | [16] | [17] | [18]
inactive: all other assays above

c1ccc2c(c1)-c1cccc3c1c-2cc1ccccc13
active: [2] 14 µM | [4] 16.1 µM | HGF (gene 3082) 50 µM | [5] 16 µM | [7] 2.54 µM | [8] 11.1 µM | [10] 1.4 µM | [12] 13.3 µM | [13] 19.6 µM
inactive: [1] | [3] | [16] | [6] | [17] | [9] | [11] | [14]

CCCc1ccccc1
not listed: [15] | [16] | [17] | [18]
inactive: all other assays above

O=C(O)c1cccc(C(=O)O)c1
not listed: [15]
inactive: all other assays above

O=C(NO)C1(NS(=O)(=O)c2ccc(Oc3ccc(F)cc3)cc2)CCOCC1
active: [2] 72.6 µM | [4] 83.3 µM | [5] 50 µM | [10] 71.4 µM | [18] 76.6 µM
not listed: [15] | [16] | [17]
inactive: all other assays above

CCCCCCCC/C=C\CCCCCCCC(=O)OC[C@@H](O)[C@H]1OC[C@H](O)[C@H]1O
not listed: [16] | [17]
inactive: all other assays above

CCN(CC)C(=S)SSC(=S)N(CC)CC
not listed: HGF (gene 3082) | [15] | [16] | [17]
inactive: all other assays above

CCCCCOC(C)=O
not listed: [16] | [17] | [18]
inactive: all other assays above

CCCC(CCC)C(=O)O
not listed: HGF (gene 3082) | [18]
inactive: all other assays above

OC(Cn1cncn1)(Cn1cncn1)c1ccc(F)cc1F
not listed: [16] | [17] | [18]
inactive: all other assays above

Cc1ccc(S(=O)(=O)NC(=O)NN2CCCCCC2)cc1
not listed: [15] | [16] | [18]
inactive: all other assays above

CCCCOC(=O)c1ccccc1
not listed: [16] | [17] | [18]
inactive: all other assays above

O=C(O)c1cccc(C[C@@H]2COc3ccc(OCc4nc5cc(F)ccc5s4)cc3[C@@H]2O)c1
active: [2] 79.5 µM | [15] 89.2 µM | [4] 66.8 µM | HGF (gene 3082) 50 µM | [8] 50 µM
not listed: [16] | [17] | [18]
inactive: all other assays above

O=C(O)[C@H](O)[C@@H](O)C(=O)O
not listed: [15] | [16] | [17] | [18]
inactive: all other assays above
